Source: the OligoGym collection

target: ZDHHC4; test: pooled miR-30 sensor sort-seq; sequence = guide strand; details: shRNA
Further: reference of the scale not given here.

Sequence | sensor-assay potency score (higher = more potent)
TACTGAATAAGAAAGACCGTGT | 0.745
ATACAGGACAAACAACAGGTAG | -1.34
TAGAAAGATCTCTTGAAGGTTG | 0.193
TTGCTTTTGTTATAATGCCAGG | -1.32
ATCTCTTGAAGGTTGCTCCGAA | -0.154
TACCACTCGTTAGTAGTCTGGT | -0.0383
TTATACAGGAAAATATCTGTGC | 0.584
TAAACGGGAACTACAGCTCAAA | -0.745
TTGGAAACATCACTTCATCAAA | -1.15
TAAATCTGACATCACCACCAAG | -0.923
TTTGCTTTTGTTATAATGCCAG | -0.404
TACAGGACAAACAACAGGTAGC | -0.502

target: ZDHHC6; test: as above; details: shRNA

Sequence | sensor-assay potency score (higher = more potent)
TTTTCTAGGGAACCAACCCCTT | -1.12
TTCTGCAGTGATGTGAACGTGG | 0.312
AACTGTTCTATTGTTAAGCTGT | -0.493
TGAAATTCACACTTCCTCCAGT | -0.0351
TTCTTGTAGATTTTCAAACTTG | -0.053
ATTTTGTCTCCATATAACCAGT | -1.42
TCTTCTATTACTTTATAGCGAA | -0.958
TATTCTTGAAACACCTTCTATA | -0.715
TTATTCTTGAAACACCTTCTAT | -0.81
